The values below come from PubChem BioAssay (Tox21).

Values without a mark were called inactive. Records with an inconclusive call do not appear. Active and inactive are the calls of the source. Calls come from the whole dose curve; as a rule, active = well fitted curve in the direction sought with a large enough effect in the repeat runs; inconclusive = weak or mixed curves; inactive = no such curve, though single readings can be large; an effect the other way counts as inactive or inconclusive.

The nature of assay [1]: A CellTox Green Cytotoxicity Assay to monitor cytotoxicity in HEK293 cells - 40 hour (AID 1224871). Note: nearly all actives have a fitted effect of over 45% in size. In a few lines:
(§1)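 Real-time, in one plate: 600 HEK293 cells/well with dead-cell DNA dye, pinned compound after 5 h, 37 C incubation over 40 h; viable cells give no appreciable fluorescence.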

The nature of assay [2]: qHTS RealTime-Glo MT Cell Viability Assay in HepG2 cells - 8 hour (AID 1224873). Note: nearly all actives have a fitted effect of over 55% in size. The procedure, abridged: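 HepG2 cells mixed with RealTime-Glo MT reagents (NanoLuc plus cell-permeant prosubstrate) were seeded at 600 cells/well, incubated 5 h at 37 C/5% CO2, then pinned with compounds in DMSO; nonlytic luminescence tracked viability during 40 h treatment.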
A short description of assay [3]: qHTS RealTime-Glo MT Cell Viability Assay in HEK293 cells - 40 hour (AID 1224874). Note: nearly all actives have a fitted effect of over 50% in size. Note: potency is the fitted concentration of half-maximal effect. The following applies: RealTime-Glo luminescence; max response: hits give low values. In a few lines: (§2)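 Kinetic, non-lysing viability readout. Seed HEK293 (600/well) with reagent, incubate 5 h at 37 C/5% CO2, pin 23 nL compound in DMSO, incubate at 37 C, read luminescence at 0, 8, 16, 24, 32, 40 h.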

A short description of assay [4]: A CellTox Green Cytotoxicity Assay to monitor cytotoxicity in HEK293 cells - 24 hour (AID 1224875). Note: series mostly up to about 77 µM; nearly all actives have a fitted effect of over 45% in size. In a few lines:
as §1

Assay [5] can be described thus: A CellTox Green Cytotoxicity Assay to monitor cytotoxicity in HepG2 cells - 16 hour (AID 1224876). Note: nearly all actives have a fitted effect of over 45% in size. The procedure, abridged: (§3)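 Cytotoxicity was tracked as dead-cell DNA fluorescence in HepG2 cells treated with test compounds at 37 C; each time-point value comes from one kinetic series spanning 0, 8, 16, 24, 32 and 40 h.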
Assay [6] in a line: qHTS RealTime-Glo MT Cell Viability Assay in HepG2 cells - 32 hour (AID 1224877). Note: nearly all actives have a fitted effect of over 55% in size. The procedure, abridged:
(§4)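 Cells + NanoLuc/prosubstrate dispensed (600 cells/well) → 5 h at 37 C/5% CO2 → compounds in DMSO transferred → 40 h incubation at 37 C, luminescence read at 0, 8, 16, 24, 32, 40 h.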
Background: qHTS replaces the single test concentration by a dilution series.

The nature of assay [7]: A CellTox Green Cytotoxicity Assay to monitor cytotoxicity in HepG2 cells - 24 hour (AID 1224878). Note: nearly all actives have a fitted effect of over 45% in size. Note: potency is the fitted concentration of half-maximal effect. In a few lines:
as §3

Assay [8] can be described thus: A CellTox Green Cytotoxicity Assay to monitor cytotoxicity in HepG2 cells - 40 hour (AID 1224879). Note: nearly all actives have a fitted effect of over 40% in size. Note: potency is the fitted concentration of half-maximal effect. In a few lines:
as §3

Assay [9] in a line: qHTS RealTime-Glo MT Cell Viability Assay in HEK293 cells - 0 hour (AID 1224880). The procedure, abridged: as §2
Assay [10] is described as follows: A CellTox Green Cytotoxicity Assay to monitor cytotoxicity in HEK293 cells - 32 hour (AID 1224881). Note: nearly all actives have a fitted effect of over 40% in size. The procedure, abridged:
as §1

Assay [11] in a line: A CellTox Green Cytotoxicity Assay to monitor cytotoxicity in HepG2 cells - 0 hour (AID 1224882). Note: nearly all actives have a fitted effect of over 35% in size. In a few lines:
as §3

Assay [12] in a line: A CellTox Green Cytotoxicity Assay to monitor cytotoxicity in HepG2 cells - 32 hour (AID 1224883). Note: nearly all actives have a fitted effect of over 50% in size. Note: potency is the fitted concentration of half-maximal effect. The procedure, abridged:
as §3

A short description of assay [13]: A CellTox Green Cytotoxicity Assay to monitor cytotoxicity in HEK293 cells - 8 hour (AID 1224884). Note: nearly all actives have a fitted effect of over 35% in size. In a few lines: as §1
The nature of assay [14]: qHTS RealTime-Glo MT Cell Viability Assay in HepG2 cells - 16 hour (AID 1224885). Note: nearly all actives have a fitted effect of over 50% in size. The procedure, abridged: as §4
The nature of assay [15]: qHTS RealTime-Glo MT Cell Viability Assay in HEK293 cells - 24 hour (AID 1224886). Note: nearly all actives have a fitted effect of over 50% in size. Note: potency is the fitted concentration of half-maximal effect. In a few lines:
(§5)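 Tox21 10K qHTS, HEK293, 600 cells/well, RealTime-Glo reagent co-dispensed with cells; 5 h preincubation, compound by pintool, 37 C, luminescence at 0–40 h.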

A short description of assay [16]: qHTS RealTime-Glo MT Cell Viability Assay in HEK293 cells - 8 hour (AID 1224887). Note: nearly all actives have a fitted effect of over 50% in size. Note: potency is the fitted concentration of half-maximal effect. In a few lines:
as §2

Assay [17] can be described thus: A CellTox Green Cytotoxicity Assay to monitor cytotoxicity in HEK293 cells - 16 hour (AID 1224888). Note: nearly all actives have a fitted effect of over 35% in size. In a few lines: as §1
Assay [18] is described as follows: qHTS RealTime-Glo MT Cell Viability Assay in HepG2 cells - 0 hour (AID 1224889). Note: nearly all actives have a fitted effect of over 50% in size. In a few lines:
as §4

A short description of assay [19]: A CellTox Green Cytotoxicity Assay to monitor cytotoxicity in HepG2 cells - 8 hour (AID 1224890). Note: nearly all actives have a fitted effect of over 45% in size. In a few lines:
as §3

Assay [20] in a line: qHTS RealTime-Glo MT Cell Viability Assay in HEK293 cells - 16 hour (AID 1224872). Note: nearly all actives have a fitted effect of over 50% in size. Note: potency is the fitted concentration of half-maximal effect. In a few lines: as §5
% is set by controls: 0 for no effect and ±100 for the full control effect.

For the compound `CCCCCCCCCOS(=O)(=O)O`, the Potency result in [1], in assay [2], in [4], in assay [5], in [6] and in assay [7] was “inactive” in each case. Also, the Potency result in assay [8], in assay [9], in assay [10], in assay [11], in assay [12] and in assay [13] was “inactive” in each case. Also, the Potency result in [14], in assay [15], in [16], in [17], in assay [18] and in assay [19] was “inactive” in each case. Besides, in assay [3], the max response is 4.38%.

With `CC(C)(CO)[N+](=O)[O-]`, the Potency entry in assay [1], in assay [2], in [4], in assay [5], in assay [6] and in [7] was “inactive” in each case. Also, the Potency result in assay [8], in assay [9], in assay [10], in assay [11], in assay [12] and in assay [13] was “inactive” in each case. Besides, the Potency entry in assay [14], in [15], in assay [16], in assay [17], in assay [18] and in [19] was “inactive” throughout. Also, in assay [3], the max response is 3.49%.

Regarding `CC[N+]1(CC)CCC(=C(c2ccccc2)c2ccccc2)C1C` (configuration not stated), the Potency entry in [1], in assay [20], in assay [4], in [5], in assay [6] and in assay [7] was “inactive” in each case. The Potency entry in assay [8], in assay [9], in assay [10], in assay [11], in assay [12] and in assay [13] was “inactive” throughout. The Potency result in assay [14], in [16], in [17], in assay [18] and in assay [19] was “inactive” in each case.

For the compound `Cc1ncc(CO)c(C=O)c1O`, the Potency result in [1], in [2], in assay [4], in assay [5], in [6] and in assay [7] was “inactive” each time. In addition, the Potency entry in assay [8], in [9], in assay [10], in assay [11], in [12] and in [13] was “inactive” each time. For the same compound, the Potency result in assay [14], in [15], in [16], in assay [17], in assay [18] and in assay [19] was “inactive” throughout. Further, in assay [3], the max response is 0.556%.

In the case of `C/C=C/C=C/CO`, the Potency result in [1], in assay [20], in assay [4], in assay [5], in assay [6] and in assay [7] was “inactive” throughout. Also, the Potency entry in [8], in assay [9], in assay [10], in assay [11], in assay [12] and in assay [13] was “inactive” in each case. For the same compound, the Potency entry in assay [14], in [16], in assay [17], in assay [18] and in assay [19] was “inactive” in each case.

For the compound `CCCCCCOC(=O)NC(=N)c1ccc(NCc2nc3cc(C(=O)N(CCC(=O)OCC)c4ccccn4)ccc3n2C)cc1`, the Potency result in assay [1], in assay [4], in assay [5], in [10], in [11] and in [13] was “inactive” in each case. For the same compound, the Potency entry in assay [17], in assay [18] and in assay [19] was “inactive” each time. The Potency in assay [20] is 9.52 µM (active); in [3], 10.7 µM (active); in [7] it was 23.9 µM (active); in [8], 23.9 µM (active); in [12], 23.9 µM (active); in assay [15] it was 9.52 µM (active). The Potency in assay [16] is 9.52 µM (active).

As to `CC(C)(COC(=O)c1ccccc1)COC(=O)c1ccccc1`, the Potency result in assay [1], in assay [2], in [4], in [5], in assay [6] and in assay [7] was “inactive” in each case. Further, the Potency result in assay [8], in assay [9], in assay [10], in assay [11], in assay [12] and in assay [13] was “inactive” in each case. Moreover, the Potency entry in assay [14], in assay [17], in [18] and in assay [19] was “inactive” throughout. Besides, the max response in [3] was -28.7%.

For `CC1=CCCC(C)(C)C12CCC(C)O2` (configuration not stated), the Potency entry in assay [1], in [20], in [4], in assay [5], in [6] and in assay [7] was “inactive” throughout. For the same compound, the Potency result in [8], in assay [9], in assay [10], in assay [11], in assay [12] and in assay [13] was “inactive” each time. For the same compound, the Potency result in [14], in assay [15], in assay [16], in assay [17], in [18] and in assay [19] was “inactive” each time.

Consider `CCCCc1ncc(/C=C(\Cc2cccs2)C(=O)O)n1Cc1ccc(C(=O)O)cc1`, for which the Potency result in [1], in assay [2], in assay [4], in assay [5], in [6] and in assay [7] was “inactive” throughout. For the same compound, the Potency result in [8], in assay [9], in assay [10], in [11], in [12] and in assay [13] was “inactive” throughout. For the same compound, the Potency entry in [14], in assay [15], in assay [17], in [18] and in assay [19] was “inactive” each time. In addition, the max response in assay [3] was 2.83%.

With `COCC(C)OC(C)=O` (configuration not stated), the Potency entry in assay [1], in [2], in assay [4], in [5], in assay [6] and in assay [7] was “inactive” in each case. The Potency result in [8], in [9], in assay [10], in assay [11], in assay [13] and in [14] was “inactive” each time. The Potency result in [15], in [16], in [17] and in assay [18] was “inactive” each time. In addition, the max response in assay [3] is 8.38%.
